# Screens (PubChem BioAssay)
# Rows were chosen to be rich in hits. Some 1.8% of all compounds tested hit in one or more screens of this group.
# LGR2 antag = inhibitors of bursicon-induced Drosophila LGR2 receptor cAMP signaling | HEK293 LGR2, CRE-luciferase, bursicon-stimulated, 4 h | inhibition, % at 9.99 µM | hit rate 0.35% among 380,000 | AID 720647;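 active = drop in luminescence signal, shown as inhibition above about 50% in the replicate tests, limit read from the data, passing the limit was not always enough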;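 note: agonist challenge used bursicon conditioned medium at about half maximal strength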
# RAD52 inh = RAD52 (human) annealing inhibition. recombinant RAD52 DNA annealing, FRET fluorescence. P43351. hit rate 0.46% among 360,000. inhibition, % at 18.7 µM;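 active = every replicate showing at least 50% inhibition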
# Target sequence (P43351 whole entry, looked up): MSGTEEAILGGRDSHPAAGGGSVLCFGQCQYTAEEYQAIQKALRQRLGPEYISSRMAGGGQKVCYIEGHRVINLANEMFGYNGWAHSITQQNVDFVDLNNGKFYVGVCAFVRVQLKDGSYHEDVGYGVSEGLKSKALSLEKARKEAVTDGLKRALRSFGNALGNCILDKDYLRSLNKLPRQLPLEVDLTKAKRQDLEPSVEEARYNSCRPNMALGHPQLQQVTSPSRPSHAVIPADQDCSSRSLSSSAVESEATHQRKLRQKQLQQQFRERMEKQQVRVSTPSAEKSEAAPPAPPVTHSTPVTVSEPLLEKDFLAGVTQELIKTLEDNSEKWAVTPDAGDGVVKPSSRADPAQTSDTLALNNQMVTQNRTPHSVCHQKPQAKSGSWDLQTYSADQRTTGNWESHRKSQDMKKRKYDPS
# EWS-Fli block = EWS/Fli transcriptional activity inhibition | inhibition, % at 12.6 µM | A673 NR0B1-luciferase reporter, viability-normalised | hit rate 0.67% among 350,000;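 active = mean inhibition of at least 50% after viability correction, with every replicate also passing that limit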;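 note: firefly luciferase signal divided by Alamar Blue viability fluorescence both relative to DMSO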
# RAD54 inh = blocks human RAD54 Holliday junction branch migration | Q92698 | FAM/BHQ fluorescence | inhibition, % at 10.4 µM | hit rate 0.14% among 360,000 | AID 602329;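 active = mean normalized replicate activity at least 40 and at least half of replicates scoring 40 or more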;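 note: 0% = median of neutral control wells and 100% = median of positive control wells; inhibitors cause a drop in the FAM fluorescence signal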
# INS-1E GSIS act = primary screen for activators of insulin secretion dependent on glucose, INS-1E cells, GLuc reporter luminescence; INS-1E GLuc reporter insulin secretion, 2-3 h; activation, % at 16.6 µM; hit rate 0.61% among 370,000; AID 743287;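 active = lowest replicate activation of at least 40%, so every replicate reaches that level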;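 note: 0% = median of neutral control wells and 100% = median of IBMX positive control wells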
# CFTR F508del cor = CFTR F508del correction in bronchial cells; activity (quench increase), % at 7.58 µM; hit rate 0.36% among 350,000; AID 720511; CFBE cells, YFP halide quenching; stimulated with forskolin plus potentiator P3; % fluorescence drop versus neutral controls;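 active = mean added fluorescence quench of at least 8% versus neutral control, with both replicates also reaching 8%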;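 note: cells transiently co-express mutant CFTR-F508del with the halide-sensitive YFP; corrector assay measuring rescue of mutant channel to the surface after 24 h compound exposure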
# The depositor's hits bear a star; ? = inconclusive; . = not tested or not shown; ! = not active in a repeat.
SMILES,LGR2 antag,RAD52 inh,EWS-Fli block,RAD54 inh,INS-1E GSIS act,CFTR F508del cor
CCCCC#Cc1ccc(C(=O)NNC(=O)Nc2ccccc2)o1,-4.0,-6.4,5.0,.,3.2,-0.5
COc1cc(/C=N/NC(=O)c2ccccc2)ccc1O,-48.8,-9.8,-12.2,.,1.4,1.3
COc1ccc(CN(C)C[C@H]2Oc3ccc(NC(=O)NC(C)C)cc3CC(=O)N([C@@H](C)CO)C[C@@H]2C)cc1,2.5,4.5,.,-16.5,24.6,-0.4
O=C(O)c1ccc(S(=O)(=O)NCc2ccc3c(c2)OCO3)cc1,11.6,-19.4,-0.7,-2.6,43.1*,-3.0
Cc1cc(NC(=O)CSc2ccc(-c3ccc4c(c3)OCO4)nn2)no1,-30.9,-10.7,-16.4,.,26.3,-1.1
CN(C)c1ccc(/C=C(\NC(=O)c2ccccc2)C(=O)NCCN2CCOCC2)cc1,-10.8,-76.1,0.1,-38.8,40.5*,-2.5
CC1(C)Cc2c(c(-c3ccco3)nc3sc4c(NCCN5CCOCC5)ncnc4c23)CO1,-0.6,-6.9,6.2,.,10.5,9.7*
CC(NC(=O)CN(c1cccc(C(F)(F)F)c1)S(=O)(=O)c1ccc(Cl)c([N+](=O)[O-])c1)c1ccccc1 (centres undefined),7.1,-11.5,59.8*,1.5,-3.1,-6.4
CCN=C1S/C(=C\c2cc(Br)c(O)c(OC)c2)C(=O)N1CC,-17.1,-95.6,14.3,-8.8,52.6*,5.6
Cc1cccc(C(=O)NNC(=O)c2ccc(-c3ccccc3)cc2)c1,-14.6,.,.,-7.7,99.3*,.
Cc1ccccc1S(=O)(=O)N1[C@@H]2CNC[C@H]1C2c1ccc(-c2ccccc2)cc1 (some centres undefined),-2.4,54.9*!,3.4,.,1.1,-3.3
CCN1CCN(C(=O)/C=C/c2ccc(C(C)C)cc2)CC1,-2.5,-15.8,-2.6,-0.9,-5.0,1.4
COc1cc(OC)cc(C(=O)Nn2c(C)nc3ccccc3c2=O)c1,.,.,.,9.5,.,.
CC(C)CCOP(=O)(c1ccccc1)c1ccccc1,8.1,.,.,.,64.4*,.
CC[C@H]1CN2CCc3cc(OC)c(OC)cc3C2C[C@@H]1C[C@H]1NCCc2cc(OC)c(OC)cc21 (some centres undefined),102.6*,-0.7,58.8*,15.5,-6.8,-9.5
COc1ccccc1N=C1SC(C(=O)Nc2cccc(Cl)c2Cl)C(N)=C1C(N)=O (centres undefined),-4.8,-22.6,54.6*,.,-2.5,9.5*
OCCCn1c(C2CCCN2c2nc(-c3ccc(Cl)cc3)cs2)nc2cc(Cl)c(Cl)cc21 (centres undefined),11.5,-34.6,5.6,0.0,1.9,-0.1
COc1ccc(CCCC(=O)NC2CCCCC2)cc1,.,.,.,-9.1,.,.
COc1ccccc1O,-25.5,0.2,-12.1,2.5,3.1,-1.7
C[C@H](CO)N1C[C@H](C)[C@@H](CN(C)C(=O)NC2CCCC2)Oc2cc(C#Cc3ccc(F)cc3)ccc2S1(=O)=O,-7.3,0.4,12.3,8.1,-17.0,0.0
COc1ccc(NS(=O)(=O)c2cc(NC(=O)c3ccc(=O)[nH]n3)ccc2C)cc1,-8.2,1.4,56.2*,4.9,1.4,-1.1
c1cncc(CSc2ccc(-c3cccnc3)nn2)c1,-7.0,-14.0,-14.5,-6.1,-1.0,-3.5
CCOc1ccc(-c2cc(C(=O)N3CCN(c4ccccn4)CC3)c3ccccc3n2)cc1,22.3,-6.1,-7.1,-0.4,9.5,11.6*
O=C(NCc1ccccc1)N1CCN(c2ccccc2F)CC1,.,.,.,-4.9,.,.
CCCCSc1nc2[nH]ncc2c(=O)[nH]1,4.5,-13.9,-17.3,-17.5,68.9*,.
COc1ccc(S(=O)(=O)Nc2ccc3c(c2)C(=O)N([C@H](C)CO)C[C@H](C)[C@H](CN(C)S(=O)(=O)c2ccc(F)cc2)OCCCC[C@@H](C)O3)cc1,?,-47.9,2.2,-2.1,1.5,-2.5
Cc1cc(NC(=O)c2cc(-c3cccc(Cl)c3)on2)no1,-24.1,.,.,13.5,124.8*,.
COc1cc(C(=O)Oc2cccc(Nc3ncnc4ccccc34)c2)cc(OC)c1OC,85.4*,-17.0,-21.0,.,6.6,-2.1
O=S(=O)(c1cc(F)ccc1F)N1CCC2(CC1)OCCO2,-0.5,-6.1,.,1.4,14.9,-0.4
Cc1noc(C)c1S(=O)(=O)Nc1ccc2c(c1)C(=O)N([C@@H](C)CO)C[C@H](C)[C@@H](CN(C)S(=O)(=O)c1ccc(F)cc1)OCCCC[C@@H](C)O2,4.4,.,-7.5,.,-16.8,1.0
